Experimental data as given in PubChem BioAssay (NCI).
This is part of a sample that, as a whole, favours compounds with a hit. Of some 79,000 tested, about 15% had one in any assay. The source made the active and inactive calls. Cut-off read from the data, not from the text of the source: active = growth inhibition above about 70%; inactive = the rest.

Legend:
[1] = NCI Yeast Anticancer Drug Screen. Data for the rad50 strain (AID 155);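 note: 0% = growth of vehicle-only cultures of the same strain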; conditions: S. cerevisiae rad50 strain growth inhibition; at 50.0 µM; active compounds read high
How it was run: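 Relative growth inhibition (compound vs vehicle) was measured in yeast with a defined repair-gene alteration.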

[2] = NCI Yeast Anticancer Drug Screen. Data for the mec2-1 strain (AID 157); conditions: S. cerevisiae mec2-1 strain, at 50.0 µM, active compounds read high
How it was run: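 Readout is yeast growth inhibition, normalised to vehicle-treated controls, in the mec2-1 strain exposed to compound.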

[3] = NCI Yeast Anticancer Drug Screen. Data for the sgs1 mgt1 strain (AID 161);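 note: 0% = growth of cultures given vehicle only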; conditions: S. cerevisiae sgs1 mgt1 strain, at 50.0 µM, active compounds read high
How it was run: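 Percent growth inhibition was derived by comparing compound-exposed mutant yeast with vehicle-exposed cultures. The strain carries alterations in DNA damage repair.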

[4] = NCI Yeast Anticancer Drug Screen. Data for the cln2 rad14 strain (AID 165);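 note: 0% = growth equal to vehicle treated cultures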; conditions: S. cerevisiae cln2 rad14 strain, at 50.0 µM, active compounds read high
How it was run: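 Relative to vehicle controls, growth inhibition of compound-treated cln2 rad14 yeast was recorded.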

[5] = NCI Yeast Anticancer Drug Screen. Data for the bub3 strain (AID 167); conditions: S. cerevisiae bub3 mutant strain, at 50.0 µM, active compounds read high
How it was run: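 Screening used yeast with an engineered genetic alteration affecting cell cycle control. Compound-exposed cultures were compared with vehicle cultures, and reduced growth was taken as inhibition.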

[6] = NCI Yeast Anticancer Drug Screen. Data for the mlh1 rad18 strain (AID 175); conditions: S. cerevisiae mlh1 rad18 strain growth inhibition; at 50.0 µM; active compounds read high
How it was run: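 Test agents were incubated with a yeast strain of defined genotype (DNA damage repair defect). Inhibition of growth was derived by comparison with vehicle-exposed cultures.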

SMILES	growth inhibition [1]	growth inhibition [2]	growth inhibition [3]	growth inhibition [4]	growth inhibition [5]	growth inhibition [6]
O=C(NCCCl)c1ccc(F)cc1	-21.2% (inactive)	-4.65% (inactive)	-12.4% (inactive)	0.35% (inactive)	-6.95% (inactive)	-44.7% (inactive)
Cn1c(-c2ccccc2)cc(=O)cc1-c1ccccc1	-22.9% (inactive)	13.1% (inactive)	-10.2% (inactive)	-1.25% (inactive)	-4.45% (inactive)	-19.2% (inactive)
CC(C)(O)c1cc2nc3ccccc3nc2n1CCO	-19.6% (inactive)	-22.4% (inactive)	8.45% (inactive)	4.25% (inactive)	4.25% (inactive)	-14.4% (inactive)
CC(N)C(C)(C)O (stereo not drawn)	-2.1% (inactive)	-13.7% (inactive)	1.7% (inactive)	-12.8% (inactive)	6.2% (inactive)	0.05% (inactive)
CCCCCCCCCCC/C=N\[N+](C)(C)C	98.3% (active)	99.3% (active)	98.7% (active)	96.8% (active)	98.8% (active)	98.2% (active)
CSc1nc(N(C)C)c2[nH]c(C)nc2n1	7.2% (inactive)	9.5% (inactive)	-6.55% (inactive)	36.6% (inactive)	10.6% (inactive)	31.6% (inactive)
CCCCCCCCCC(=O)N/N=C/c1ccccc1O	-4.3% (inactive)	12.7% (inactive)	19.2% (inactive)	-19.1% (inactive)	19.9% (inactive)	13.8% (inactive)
CCOC(=O)c1ccc(NCc2ccc3oc(=O)c(-c4ccccc4)nc3c2)cc1	-14.7% (inactive)	-16.6% (inactive)	-12.8% (inactive)	22.2% (inactive)	-17.7% (inactive)	-17.4% (inactive)
CN=C1c2ccccc2C(=O)c2c1c(O)n(-c1ccccc1)c2O	27.9% (inactive)	15.3% (inactive)	20.9% (inactive)	21.5% (inactive)	29.4% (inactive)	36.8% (inactive)
Nc1nnc(-c2ccc(Nc3nc4ccccc4[nH]3)c([N+](=O)[O-])c2)s1	7% (inactive)	1.4% (inactive)	27.7% (inactive)	15.3% (inactive)	3.15% (inactive)	14.1% (inactive)
Nc1nc(N)nc(SCC(=O)O)n1	8.55% (inactive)	-23.2% (inactive)	2% (inactive)	3.15% (inactive)	-2.05% (inactive)	14.9% (inactive)
CCN(CC)CCOC(=O)c1ccc(NC(=O)OCCC(C)OC(=O)Nc2ccc(C(=O)OCCN(CC)CC)cc2)cc1 (stereo not drawn)	-1.55% (inactive)	1.2% (inactive)	-1.65% (inactive)	-4.4% (inactive)	-6.6% (inactive)	11.9% (inactive)
COc1ccc(N2C(=O)CCC2=O)cc1	-7.8% (inactive)	0.25% (inactive)	-7.7% (inactive)	-6.15% (inactive)	-9.9% (inactive)	4.9% (inactive)
CCC(CC)COC(=O)CC(C)=O	18.2% (inactive)	52.9% (inactive)	6.9% (inactive)	86.8% (active)	28.2% (inactive)	33.4% (inactive)
COC(=O)[C@]1(C)CCC[C@]2(C)c3ccc(C(C)=O)cc3C(=O)C[C@@H]12	-1.5% (inactive)	-10.8% (inactive)	9.5% (inactive)	-31.6% (inactive)	-8.5% (inactive)	-15.1% (inactive)
N#Cc1c(-c2ccc([N+](=O)[O-])cc2)c(C#N)c(=O)n(NS(=O)(=O)c2ccccc2)c1-c1ccccc1	7.1% (inactive)	13.3% (inactive)	-2.45% (inactive)	4.05% (inactive)	6.25% (inactive)	26.4% (inactive)
CCN(CC)CCOC(c1ccccc1)c1ccccc1	3.8% (inactive)	-9.75% (inactive)	-1.2% (inactive)	-10.8% (inactive)	-0.05% (inactive)	-11.8% (inactive)
N/C([S-])=N/N=c1\c(O)c(O)\c1=N/N=C(/N)[S-].[Cu+2]	-8.6% (inactive)	-6.6% (inactive)	-7% (inactive)	-2.7% (inactive)	-10.3% (inactive)	-12.7% (inactive)
O=C(CC(c1ccccc1)N1CCCCC1)OCC1CCCO1 (stereo not drawn)	-0.85% (inactive)	-13.7% (inactive)	-4.1% (inactive)	-44.5% (inactive)	-1.85% (inactive)	14.3% (inactive)

SMILES	growth inhibition [1]	growth inhibition [2]	growth inhibition [3]	growth inhibition [4]	growth inhibition [5]	growth inhibition [6]
COC(=O)c1nc(N)nc(C(=O)OC)c1C(=O)c1cccc2ccccc12	-33.5% (inactive)	-26.1% (inactive)	1.65% (inactive)	-26.8% (inactive)	-33.3% (inactive)	-20.9% (inactive)
O=C(NC(CSSCC(NC(=O)OCc1ccccc1)C(=O)O)C(=O)O)OCc1ccccc1 (stereo not drawn)	-8.6% (inactive)	-31.4% (inactive)	-2.4% (inactive)	-4.1% (inactive)	-33% (inactive)	-25.2% (inactive)
NC(CC(=O)NC(CC(=O)O)C(=O)O)C(=O)O (stereo not drawn)	-5.5% (inactive)	-1% (inactive)	-8.9% (inactive)	-56% (inactive)	-20% (inactive)	5.2% (inactive)
CSc1ncc(C=O)n1Cc1ccccc1	-4.35% (inactive)	6.7% (inactive)	0.3% (inactive)	-34.5% (inactive)	2.15% (inactive)	5.6% (inactive)
C[N+](C)(C)CC(=O)N/N=C(\C(=O)NC1=C(Cl)C(=O)c2ccccc2C1=O)C(C#N)c1csc(-c2ccc([N+](=O)[O-])cc2)n1 (stereo not drawn)	14.8% (inactive)	26.6% (inactive)	-5.8% (inactive)	17.6% (inactive)	33.5% (inactive)	19.9% (inactive)
N#Cc1c[nH]n2ccnc12	-16.7% (inactive)	-20.4% (inactive)	-23.4% (inactive)	-21.7% (inactive)	-4.1% (inactive)	-17.1% (inactive)
CCCNC=O	-6.8% (inactive)	-7.85% (inactive)	-13.8% (inactive)	-14.4% (inactive)	-5.1% (inactive)	-5% (inactive)
CC(=O)c1cc(C)c(C)cc1C	-13.9% (inactive)	7.6% (inactive)	-2.5% (inactive)	-12% (inactive)	1.65% (inactive)	-12.5% (inactive)
[Cl][Sm]([Cl])[Cl]	17.9% (inactive)	-9.7% (inactive)	8.65% (inactive)	8.6% (inactive)	27.6% (inactive)	9.6% (inactive)
Cc1ccc(Nc2ccc(O)c3c2C(=O)c2ccccc2C3=O)cc1	-17.9% (inactive)	-3.6% (inactive)	5.45% (inactive)	-29.6% (inactive)	16.1% (inactive)	15.5% (inactive)
CCNCc1cc(Nc2nc(NC3CCC(N(C)C)CC3)c3ccccc3n2)ccc1OC (stereo not drawn)	2.4% (inactive)	7% (inactive)	-5.8% (inactive)	28.3% (inactive)	3.45% (inactive)	9% (inactive)
COc1ccc(/C=N/Nc2nc(C)c3c(n2)Nc2ccccc2NC3=O)cc1	-15.2% (inactive)	10.2% (inactive)	3.55% (inactive)	-1.95% (inactive)	-1.45% (inactive)	-19.8% (inactive)
COC(=O)/C=C\CC(=O)OC	2.75% (inactive)	-5% (inactive)	-19.9% (inactive)	-5.05% (inactive)	-11% (inactive)	-0.65% (inactive)
C=CCOC(=O)CCCCC	5% (inactive)	-2.7% (inactive)	2.65% (inactive)	7.9% (inactive)	-3.65% (inactive)	0.75% (inactive)
O=C(OCCO)C1CC2CC1C1(C2)OCCO1 (stereo not drawn)	-2% (inactive)	-13.2% (inactive)	13.9% (inactive)	-12.1% (inactive)	42% (inactive)	0.5% (inactive)
CC(=O)Oc1cc(C(C)C)c(OCCN(C)C)cc1C	-0.15% (inactive)	10.3% (inactive)	0.45% (inactive)	-3.6% (inactive)	-0.5% (inactive)	-4.1% (inactive)
C=C(CCCCCCCCC)CC(=O)SCCNC(=O)CCNC(=O)C(O)C(C)(C)COP(=O)(O)OP(=O)(O)OCC1OC(n2cnc3c(N)ncnc32)C(O)C1OP(=O)(O)O (stereo not drawn)	-7.95% (inactive)	-14.8% (inactive)	0.55% (inactive)	-17% (inactive)	-19.6% (inactive)	0.4% (inactive)
S=c1nc[nH]c2nc[nH]c12	-18% (inactive)	0.25% (inactive)	-6.75% (inactive)	-66.5% (inactive)	10.8% (inactive)	20.1% (inactive)
CCCC[N+](C)(CCCC)CCCC	9.15% (inactive)	9.65% (inactive)	7.8% (inactive)	-1.15% (inactive)	14.2% (inactive)	3.3% (inactive)
